Bioassay records (PubChem)
Compounds with a hit are over-represented: about 3.6% of the library has one in this group of screens.
mHTT CaM bind: mutant huntingtin-calmodulin interaction inhibitors – biochemical, AlphaScreen, primary screen | P42858 | AlphaScreen His-mHTT/GST-CaM binding, luminescence | inhibition, % at 15 µM | 3.6% of 190,000 active | AID 1671202, 2021
Pf apPOL block: Pf-apPOL inhibitors, biochemical, fluorescence | Plasmodium falciparum apicoplast DNA polymerase (apPOL) | Recombinant Pf-apPOL, molecular beacon fluorescence, 1.5 h | inhibition, % at 10 µM | 0.25% of 210,000 active | AID 1794808, 2022
Hits are given with their value; . = inactive; / = no result shown. No stated cut-off is given here; in the data, active means inhibition above about 50%; inactive means the rest.

SMILES | mHTT CaM bind | Pf apPOL block
Cc1cccc(C(=O)N2CCC(=O)N([C@H](COCc3ccc(Cl)cc3)Cc3ccccc3)CC2)c1 | 99.0 | .
COc1ccc(C2=N/C(=C\c3ccc(Br)cc3)C(=O)O2)c(Br)c1 | . | .
Cc1nnc(C)c2c(C)n(-c3ccc(N)cc3)c(C)c12 | 54.8 | .
CCCCN1C(=O)C(C)(C(=O)NCc2cc(C)ccc2C)Oc2cccnc21 (stereo not drawn) | . | .
CCNC(=O)c1nc(N(C)C)c2c(C)scc2n1 | . | .
COc1ccc(S(=O)(=O)N2CCC(c3noc(-c4ccccc4)n3)CC2)cc1OC | . | .
O=c1[nH]c(-c2ccccc2)cn1-c1ccc(Br)cc1 | . | .
COCCn1cc2c3c(cccc31)CN(C(=O)Cc1c(F)cccc1Cl)CC2 | . | .
CCN(CCCNC(=O)CC(C(=O)N1CCc2ccccc21)n1ccnc1)c1cccc(C)c1 (stereo not drawn) | 74 | .
CC(=O)c1ccc(N=Cc2cc(Br)cc(Cl)c2O)cc1 | . | .
O=C(CSc1ncnc2c(-c3ccccc3)c[nH]c12)Nc1ccc2c(c1)OCO2 | . | .
CCn1ccc2c(cc(C(=O)Nc3ccc(F)cc3C)n2C)c1=O | . | .
O=C(Cc1cccc(F)c1)N1CCCC1c1nc(-c2cccc(Cl)c2)no1 (stereo not drawn) | . | .
c1ccc(CN2CCCC(c3n[nH]c(C4CC4)n3)C2)nc1 (stereo not drawn) | 95 | .
CC1C(C#N)=C(N)SC(N)=C1C#N | 98 | .
COc1ccc(-c2nc3cccnc3n2C2CCN(C(=O)Nc3cccc(OC)c3)C2)cc1 (stereo not drawn) | . | .
COc1ccc(-c2nc3cc(C(C)(C)C)ccc3o2)cc1O | 61 | .
O=c1c(-c2ccccc2)c1-c1ccccc1 | / | .
Brc1cccc(OCCCN2CCOCC2)c1 | . | .
CC1CCC2C(=O)N(c3ccccc3OCC(=O)c3ccc(F)cc3)C(=O)C2C1 (stereo not drawn) | . | .
NC(=O)c1oc2ccccc2c1NC(=O)C(=O)NCc1cccs1 | . | .
COc1ccc2nc(-c3ccco3)c(-c3ccco3)nc2c1 | 99 | .
CCOc1ccc(Nc2cc(C(=O)N3CCOCC3)nc3ccc(C)cc23)cc1 | . | .
O=S(=O)(Nc1nccs1)c1ccc(N=Cc2ccccc2O)cc1 | . | .
c1ccc(-c2cnc(-c3cccc4ccccc34)o2)cc1 | . | /
SMILES | mHTT CaM bind | Pf apPOL block
Cc1ccc2c(c1)-c1c(ssc1=S)C(C)(C)N2C | 93 | /
O=C(CSc1nc2ccsc2c(=O)n1Cc1ccccc1F)NCc1ccco1 | . | .
CCCCCCN1C[C@@H](n2cc(C3CC3)nn2)[C@H](O)C[C@@H]1c1ccc(C)cc1 | . | .
O=C(CN1C(=O)/C(=C/c2ccc(C(F)(F)F)cc2)Sc2ccccc21)NCc1ccccn1 | . | .
NCCCCCCNC(=O)c1c(O)c2cccc3c2n(c1=O)CC3 | 100 | .
NC(=O)c1cccc(N=c2oc3ccc(Br)cc3cc2C(N)=O)c1 | 71 | .
O=C(C1c2ccccc2CCN1C(=O)C1CC1)N1CCN(c2ccc(F)cc2)CC1 (stereo not drawn) | 55 | .
Cc1nn(-c2ccccc2)c2c1C(c1ccc(Cl)c([N+](=O)[O-])c1)C(C#N)=C(N)O2 (stereo not drawn) | . | .
COc1cccc(CN2CC(C(=O)N3CCCCC3C)CC2=O)c1 (stereo not drawn) | . | .
CC(C)c1ccc(NC(=O)c2ccc(SCCN3CCOCC3)nc2)cc1 | . | .
O=S(=O)(Nc1nccs1)c1ccc(N=Cc2cc(Cl)cc(Cl)c2O)cc1 | . | .
CC(C)N1CCN(C(=O)c2cc3cn(C(C)C)cc3s2)CC1 | . | .
CCc1ccc(N2C=C(C(=O)N3CCCCC3)S(=O)(=O)c3ccccc32)cc1 | . | .
CN(C)c1ccc(CNC(=O)CC2CCN(C(=O)C3CCCCC3)CC2)cc1 | . | .
C[n+]1cccc(C(N)=O)c1 | / | .
COc1ccccc1C(=O)Nc1cccc(-c2nc3ncccc3o2)c1C | . | .
Cc1[nH]c2ccccc2c1C(Nc1ccccn1)c1ccc([N+](=O)[O-])cc1 (stereo not drawn) | 97 | .
COc1ccc(NS(=O)(=O)c2cccc(C(=O)Nc3ccc(C)cc3)c2)cc1 | . | 95
COC(=O)[C@H](CC(C)C)N(CCc1cn(Cc2ccc(C)cc2)nn1)S(=O)(=O)c1ccc(F)cc1Br | 72 | .
C=CCc1cc(OC)c(O)c(-c2cc(CC=C)cc(OC)c2O)c1 | 61 | .
Cc1ccccc1C(=O)N1CCCC1COc1ccc(C(=O)N2CCOCC2)cc1 (stereo not drawn) | . | .
COc1cccc(OC)c1OCC(O)CN1CCN(c2cc(Cl)ccc2C)CC1 (stereo not drawn) | 64.0 | .
CCN1CCN(CCNC(=O)CC2CCN(C(=O)C3CCCCC3)CC2)CC1 | . | .
O=C(Nc1nnc(C2CC(=O)N(c3ccc(F)cc3)C2)o1)c1cccc(Cl)c1 (stereo not drawn) | . | .
COc1ccc(-c2nc3s/c(=C\c4ccc(SC)cc4)c(=O)n3n2)cc1 | . | .
SMILES | mHTT CaM bind | Pf apPOL block
Cc1nn(Cc2ccc(F)cc2)c(C)c1NC(=O)c1noc2c1CCCCC2 | 53 | .
O=C(NCCCN1CCCC1)c1cc2cn(C3CCCC3)cc2s1 | . | .
O=C(Cc1ccc(F)cc1)Nc1nnc(C2CC(=O)N(c3ccc(Cl)cc3)C2)o1 (stereo not drawn) | 67.0 | .
CCOc1ccc(NC(=O)c2c(NC(=O)CNCC3CCCO3)sc3c2CCC3)cc1 (stereo not drawn) | . | .
Cn1ccc(-c2ccnc(NN)n2)n1 | 99.5 | /
COc1cccc(NS(=O)(=O)c2ccc3[nH]c4c(c3c2)CCCCC4)c1 | 98 | .
CC(C)CC(=O)Nc1ccc2c(c1)C(N(C)C(C)C)=Nc1ccccc1O2 | . | .
O=S(=O)(Nc1ccccn1)c1ccc(Cl)cc1 | . | .
CCCNc1cc(N2CCC(CCC(=O)NCc3cccs3)CC2)ncn1 | . | .
C[C@H](c1ccccc1)N1C[C@H](COCc2ccccc2)Oc2cc(N3CC[C@H](N(C)C)C3)ccc2S1(=O)=O | . | .
COc1ccc(OC)c(/C=C/c2ccc3cccc(O)c3n2)c1 | . | .
Cc1ccc(C(=O)Sc2nc(C)cc(C)n2)cc1 | 71 | .
COc1ccccc1C(=O)N1CCCC(c2ccnc(-c3cccc(C)c3)n2)C1 (stereo not drawn) | . | .
Cc1c(C(=O)Nc2ccc(F)cc2F)sc2nc(-c3ccccc3)cn12 | . | .
CC1CCN(c2ncc3c(n2)CCN(Cc2ccc(Cl)cc2)C3)CC1 | . | .
COc1ccc(C2CC(C(F)(F)F)n3ncc(C(=O)Nc4cc(C)ccc4O)c3N2)cc1OC (stereo not drawn) | . | .
O=C(c1ccc(C(F)(F)F)cc1)N1CCC(Cc2nnc(-c3ccccc3)o2)CC1 | 57 | .
CC(C)(C)c1ccc(NC(=O)C(Cl)(Cl)Cl)c([N+](=O)[O-])c1 | / | .
CC(=O)c1ccc(-c2cccc([C@H]3[C@@H]4C=CCC[C@@]4(C)C(=O)N3Cc3ccccc3)c2)cc1 | 85 | .
OCCn1c(-c2ccc(F)cc2)csc1=Nc1ccccc1 | . | .
O=C1NC(=Nc2ccccc2Cl)S/C1=C/c1cc2c(cc1Br)OCO2 | 55 | .
